SENP7 inh: SENP7 protease inhibitors, primary screen, biochemical, luminescence, uHTS; Sentrin-specific protease 7 (Homo sapiens), Q9BQF6; recombinant SENP7, Z-RLRGG-aminoluciferin luminescence, 40 min; inhibition, % at 5 µM; hit rate 1.5% among 330,000;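 active = inhibition above about 50% at the single test dose, limit read from the data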;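 also: plate controls were DMSO with enzyme for no effect and no enzyme buffer wells for full effect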
SENP8 block-1: SENP8 protease inhibitors, primary screen, biochemical, luminescence; purified SENP8, Z-RLRGG-aminoluciferin cleavage; hit rate 1.2% among 330,000; Sentrin-specific protease 8 (Homo sapiens), Q96LD8; inhibition, % at 10 µM; AID 2540, 2010; in the data active = inhibition above about 50%
PPC-1+TRAIL kill: compounds killing PPC-1 cancer cells with TRAIL present, primary screen, TRAIL potentiator project, ATPLite luminescence, uHTS | PPC-1 cells + TRAIL, ATPLite viability luminescence | cell killing (% activity), % at 4 µM or 5 µM | hit rate 0.41% among 220,000 | AID 1443, 2008;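 active = cell killing above 50% in the first pass at 4 µM, then a duplicate retest at 5 µM averaging 50% or more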;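 also: plate controls were cells with TRAIL plus DMSO for no effect and medium-only wells lacking cells for full effect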
SENP8 block-2: human SENP8 protease inhibitors, primary screen, biochemical, fluorescence, Nedd8 protein substrate, uHTS; Sentrin-specific protease 8 (Homo sapiens), Q96LD8; recombinant SENP8; inhibition, % at 20 µM; hit rate 0.64% among 360,000; AID 602440, 2012; in the data active = inhibition mostly above about 40%, no sharp cut-off; inactive = mostly below about 27%
C8 TRAIL sens: viability loss with TRAIL in NB7+C8 cells, primary screen, TRAIL sensitizer project, cell-based, ATPlite luminescence. inhibition (viability loss, TRAIL sensitization), % at 10 µM. hit rate 1% among 360,000;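 active = compounds causing at least 50% loss of cell viability in the single-dose screen, relative to plate controls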
SENP6 block: SENP6 protease inhibitors, primary screen, biochemical, luminescence, uHTS. Recombinant SENP6 catalytic domain, aminoluciferin luminescence. inhibition, % at 10 µM. hit rate 1.8% among 330,000. AID 2599, 2010;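 active = inhibition above about 50% at the single tested dose, limit read from the data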;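 also: plate controls were DMSO wells with enzyme for no effect and DMSO wells lacking enzyme for full effect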
Target sequence (Q9GZR1 628-1112 limits assumed): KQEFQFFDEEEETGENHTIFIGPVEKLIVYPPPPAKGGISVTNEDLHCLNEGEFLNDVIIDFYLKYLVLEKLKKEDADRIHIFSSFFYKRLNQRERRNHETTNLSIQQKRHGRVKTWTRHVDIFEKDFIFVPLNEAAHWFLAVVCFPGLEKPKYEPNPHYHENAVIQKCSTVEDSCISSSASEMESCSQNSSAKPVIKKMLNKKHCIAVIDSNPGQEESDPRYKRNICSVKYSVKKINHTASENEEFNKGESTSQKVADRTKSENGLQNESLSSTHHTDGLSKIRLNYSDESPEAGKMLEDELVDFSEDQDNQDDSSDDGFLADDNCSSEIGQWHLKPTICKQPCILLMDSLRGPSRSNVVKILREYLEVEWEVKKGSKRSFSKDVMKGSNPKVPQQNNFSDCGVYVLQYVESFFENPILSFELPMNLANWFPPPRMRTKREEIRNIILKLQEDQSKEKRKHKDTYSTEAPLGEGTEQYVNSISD
SENP8 conf: SENP8 protease inhibitors, retest, confirmation, biochemical, luminescence, single concentration. shares compounds with SENP7 inh. Recombinant SENP8, Z-RLRGG-aminoluciferin luminescence, 60 min. inhibition, % at 12.5 µM. hit rate 40% among 6,200. AID 488912, 2010;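 active = mean inhibition across replicates above about 50%, limit read from the data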
SENP6 confirm: SENP6 protease inhibitors, confirmation, biochemical, luminescence, single concentration; shares compounds with SENP7 inh; recombinant SENP6, Z-RLRGG-aminoluciferin luminescence; inhibition, % at 12.5 µM; hit rate 58% among 6,200; AID 488915, 2010
SENP7 confirm: SENP7 protease inhibitors, retest, confirmation, biochemical, luminescence, single concentration; shares compounds with SENP7 inh; recombinant SENP7, Z-RLRGG-aminoluciferin luminescence, 40 min; inhibition, % at 12.5 µM; hit rate 69% among 6,200; AID 488917, 2010
Casp3 SENP sel: caspase-3 protease inhibitors, confirmation, selectivity assay for SENP inhibitor project, biochemical, single concentration; shares compounds with SENP7 inh; purified caspase-3, Z-DEVD-aminoluciferin luminescence, 60 min; inhibition, % at 12.5 µM; hit rate 60% among 6,200; AID 488918, 2010;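 active = mean inhibition above about 50%, limit read from the data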;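 also: plate controls were enzyme with DMSO for no effect and wells without caspase-3 for full effect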
Luc interf: interferes with luciferase luminescence in SENP counter-screen. shares compounds with SENP7 inh. Pre-incubated SENP8/Z-RLRGG-aminoluciferin, luciferase luminescence interference. inhibition, % at 12.5 µM. hit rate 39% among 6,200;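 active = mean inhibition above about 50% when retested at one dose, limit read from the data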;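 also: plate controls were DMSO wells with completed reaction for no effect and substrate without enzyme for full effect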
Starred values were filed as active, the others as inactive. Hits are enriched below; roughly 3% of the tested compounds scored in any of these assays.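 The calls were made as follows, unless noted: active = mean inhibition above about 50% in the one-dose retest (limit read from the data); inactive = the rest.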

O=C(C1CCCO1)N1CCN(S(=O)(=O)c2ccc(Cl)cc2)CC1 (stereo not given) was read as SENP7 inh -5, SENP8 block-1 8, SENP8 block-2 5, C8 TRAIL sens 10 and SENP6 block 0.
For Nc1nonc1C(=O)OCC(=O)c1ccc(Cl)cc1 the results were SENP7 inh -1, SENP8 block-1 -2, PPC-1+TRAIL kill 0, SENP8 block-2 0, C8 TRAIL sens -14 and SENP6 block -7.
Screening CN(C(=O)CN1C(=O)C2C3CC(C(Br)C3Br)C2C1=O)C1CCCCC1 (stereo not given) returned SENP7 inh 1, SENP8 block-1 0, SENP8 block-2 5, C8 TRAIL sens -3 and SENP6 block -12.
`Fc1ccc(-c2csc(Nc3ccccn3)n2)cc1` gave SENP7 inh 90*, SENP8 block-1 83*, SENP8 block-2 8, C8 TRAIL sens 37, SENP6 block 87*, SENP8 conf 91*, SENP6 confirm 92*, SENP7 confirm 100*, Casp3 SENP sel 70* and Luc interf 58*.
For C(=N\N=C\c1cccs1)/c1cccs1 the results were SENP7 inh 52*, SENP8 block-1 40, PPC-1+TRAIL kill 15, SENP8 block-2 21, C8 TRAIL sens 16, SENP6 block 57*, SENP8 conf 28, SENP6 confirm 61*, SENP7 confirm 87*, Casp3 SENP sel 62* and Luc interf 38.
O=C(Nc1cc(Cl)cc2c1-c1ccc(Cl)cc1C2O)C(Cl)Cl (stereo not given) was read as SENP8 block-2 25 and C8 TRAIL sens 33.
Screening Cc1cnc(NC(=O)C2COc3ccccc3O2)s1 (stereo not given) returned SENP7 inh 65*, SENP8 block-1 52*, PPC-1+TRAIL kill 12, SENP8 block-2 6, C8 TRAIL sens 19, SENP6 block 58*, SENP8 conf 69*, SENP6 confirm 68*, SENP7 confirm 89*, Casp3 SENP sel 79* and Luc interf 73*.
Screening O=C(O)CSc1nc2ccccc2o1 returned SENP7 inh 2, SENP8 block-1 -4, PPC-1+TRAIL kill 14, SENP8 block-2 -1, C8 TRAIL sens 0 and SENP6 block -10.
Screening CCn1nccc1C(=O)Nc1ccc(Cl)cn1 returned SENP7 inh 63*, SENP8 block-1 35, PPC-1+TRAIL kill 28, SENP8 block-2 31, C8 TRAIL sens -6, SENP6 block 74*, SENP8 conf 34, SENP6 confirm 37, SENP7 confirm 80*, Casp3 SENP sel 40 and Luc interf 64*.
Screening CCOC(=O)c1c(C)[nH]c(N=Nc2cccc(C)c2)c1C returned SENP7 inh 2, SENP8 block-1 50, PPC-1+TRAIL kill 5, SENP8 block-2 26, C8 TRAIL sens 1, SENP6 block 62*, SENP8 conf 49, SENP6 confirm 63*, SENP7 confirm 78*, Casp3 SENP sel 28 and Luc interf 15.
Screening Cc1ccc(-c2noc(-c3cccs3)n2)cc1 returned SENP7 inh -5, SENP8 block-1 95*, PPC-1+TRAIL kill 22, SENP8 block-2 10, C8 TRAIL sens 36, SENP6 block 95*, SENP8 conf 14, SENP6 confirm 97*, SENP7 confirm 103*, Casp3 SENP sel 90* and Luc interf 70*.
For CCCCOc1ccc(CSc2ncn[nH]2)cc1 the results were SENP7 inh 17, SENP8 block-1 9, PPC-1+TRAIL kill 0, SENP8 block-2 8, C8 TRAIL sens 6 and SENP6 block 46.
O=c1[nH]c(-c2ccccc2)cnc1-c1ccccc1 was read as SENP7 inh 74*, SENP8 block-1 33, SENP8 block-2 -406, C8 TRAIL sens 27, SENP6 block 52*, SENP8 conf 8, SENP6 confirm 12, SENP7 confirm 12, Casp3 SENP sel 19 and Luc interf 12.
`COc1cccc(NC(=O)c2ccc3snnc3c2)c1` gave SENP7 inh 58*, SENP8 block-1 48, PPC-1+TRAIL kill 14, SENP8 block-2 33, C8 TRAIL sens 4, SENP6 block 64*, SENP8 conf 56*, SENP6 confirm 52*, SENP7 confirm 84*, Casp3 SENP sel 75* and Luc interf 64*.
Screening CS(=O)(=O)c1ccc2sc(NC(=O)c3cc4ccccc4o3)nc2c1 returned SENP7 inh 28, SENP8 block-1 46, PPC-1+TRAIL kill 35, SENP8 block-2 -415, C8 TRAIL sens 25, SENP6 block 77*, SENP8 conf -4, SENP6 confirm -6, SENP7 confirm 0, Casp3 SENP sel 38 and Luc interf 23.
CCOc1ccc(OCCSc2nc3ccccc3[nH]2)cc1 was read as SENP7 inh 3, SENP8 block-1 -6, PPC-1+TRAIL kill 24, SENP8 block-2 10, C8 TRAIL sens 2 and SENP6 block -41.
For OC(c1ccccc1)C(NCc1ccccc1)c1ccccc1 (stereo not given) the results were SENP8 block-2 15 and C8 TRAIL sens -1.
For CC1CCc2nc(NC(=O)C3COc4ccccc4O3)sc2C1 (stereo not given) the results were SENP7 inh 43, SENP8 block-1 45, PPC-1+TRAIL kill 5, SENP8 block-2 1, C8 TRAIL sens 18, SENP6 block 75*, SENP8 conf 72*, SENP6 confirm 72*, SENP7 confirm 91*, Casp3 SENP sel 59* and Luc interf 28.

Compound activity as filed in PubChem BioAssay.
